Molecules are shown by their SMILES. About 83,000 compounds went through this panel and 20% of them were active in at least one assay; those are over-represented in the sample as a whole.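 Cell lines were cultured in 96-well plates, exposed to a single compound concentration, and assessed for percent growth 48 hours later.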 Values without a mark were called inactive. Active and inactive are the calls of the source. The calls were made as follows: active = growth percent below 10; inactive = the rest.

Test systems include NCI-H23 lung; NCI-H226 lung; NCI-H322M lung; HOP-62 NSCLC; NCI-H460 lung; HOP-92 NSCLC; NCI-H522 lung; A549/ATCC NSCLC; 786-0 renal; COLO 205 colon; DU-145 prostate; K-562 leukemia; MALME-3M melanoma; MDA-MB-231 breast; RXF 393 renal; SF-268 CNS; SF-295 CNS; SF-539 CNS; UACC-257 melanoma; M14 melanoma.
Experiment in all cases: NCI-60 one-dose screen, 48 h (100 = growth as untreated, 0 = no growth, -100 = all killed)
Details in all cases: 10 µM unless noted

For `CN=S(=O)(OCCCCCOS(=O)(=NC)c1ccc(C)cc1)c1ccc(C)cc1` (stereo not given), the growth was 89.1% with NCI-H23 lung; 86% in the assay on NCI-H226 lung; 101% with NCI-H322M lung; 101% with HOP-62 NSCLC; 55.7% with NCI-H460 lung; 59.2% in the assay with HOP-92 NSCLC. Also, the growth was 116% in the assay with NCI-H522 lung; 119% in the assay on A549/ATCC NSCLC; 99.3% in the assay on 786-0 renal; 113% with COLO 205 colon; 85.7% in the assay on DU-145 prostate; 70.4% in the assay on K-562 leukemia. Moreover, the growth was 100% in the assay on MALME-3M melanoma; 97.2% with MDA-MB-231 breast; 123% in the assay on RXF 393 renal; 99% with SF-268 CNS; 91.6% with SF-295 CNS; 90.7% in the assay with SF-539 CNS. For the same molecule, the growth in the assay with UACC-257 melanoma was 124%; with M14 melanoma, 96.9%.

Take `Cc1cc(Nc2ccc3c(c2)OCO3)c2cc3c(cc2n1)OCO3`: the growth with NCI-H23 lung was 46%; with NCI-H226 lung it was 88%; in the assay on NCI-H322M lung, 57.5%; in the assay on HOP-62 NSCLC it was 17.9%; in the assay with NCI-H460 lung, 6.21% (active); in the assay with HOP-92 NSCLC it was 10.4%. Moreover, the growth in the assay on NCI-H522 lung was -21.1% (active); with A549/ATCC NSCLC, 46.3%; with 786-0 renal, 18.9%; in the assay with COLO 205 colon, -21.3% (active); in the assay with DU-145 prostate, 3.67% (active); with K-562 leukemia, 36.8%. Moreover, the growth in the assay on MALME-3M melanoma was 24.4%; in the assay on MDA-MB-231 breast, 32.3%; in the assay on RXF 393 renal, 6.97% (active); with SF-268 CNS, 37.9%; in the assay on SF-295 CNS, -62.6% (active); in the assay with SF-539 CNS, -15.5% (active). Besides, the results for the growth with UACC-257 melanoma and with M14 melanoma were 75.7% and -16.7% (active), respectively.

For the molecule `CCOC(=O)CNC(=O)Sc1ccc(C(C)(C)C)cc1`, the growth was 98.1% in the assay on NCI-H23 lung; 87.2% with NCI-H226 lung; 79.6% in the assay with NCI-H322M lung; 122% in the assay with HOP-62 NSCLC; 102% in the assay on NCI-H460 lung; 138% with HOP-92 NSCLC. Further, the growth in the assay on NCI-H522 lung is 69.6%; with A549/ATCC NSCLC, 109%; in the assay on 786-0 renal, 102%; with COLO 205 colon, 119%; in the assay with DU-145 prostate it was 114%; in the assay with K-562 leukemia, 71.9%. The growth in the assay on MALME-3M melanoma is 90.7%; in the assay on MDA-MB-231 breast, 105%; with RXF 393 renal, 118%; in the assay with SF-268 CNS, 107%; with SF-295 CNS, 102%; with SF-539 CNS, 94%. The growth with UACC-257 melanoma is 111%; in the assay on M14 melanoma, 102%.

With `O=C1CSc2ccccc2N1`, the growth was 99.8% with NCI-H23 lung; 111% with NCI-H226 lung; 109% in the assay on NCI-H322M lung; 101% in the assay with HOP-62 NSCLC; 107% with NCI-H460 lung; 83.9% in the assay on HOP-92 NSCLC. Besides, the growth in the assay on NCI-H522 lung is 104%; in the assay on A549/ATCC NSCLC, 96.5%; with 786-0 renal, 117%; in the assay with COLO 205 colon it was 108%; with DU-145 prostate, 116%; in the assay on K-562 leukemia, 122%. Moreover, the growth in the assay on MALME-3M melanoma was 108%; with MDA-MB-231 breast, 115%; in the assay on RXF 393 renal, 120%; with SF-268 CNS, 104%; in the assay with SF-295 CNS, 110%; with SF-539 CNS, 129%. Further, the growth is 101% with UACC-257 melanoma and 113% in the assay on M14 melanoma.

For `NC(=O)N1CCOCC1`, the growth in the assay with NCI-H23 lung was 106%; in the assay with NCI-H226 lung, 100%; in the assay on NCI-H322M lung, 106%; in the assay on HOP-62 NSCLC, 95.4%; with NCI-H460 lung, 108%; in the assay on HOP-92 NSCLC it was 72.9%. Further, the growth was 94.2% with NCI-H522 lung; 106% with A549/ATCC NSCLC; 108% in the assay with 786-0 renal; 113% with COLO 205 colon; 123% with DU-145 prostate; 96.6% with K-562 leukemia. Besides, the growth in the assay on MALME-3M melanoma was 111%; in the assay with MDA-MB-231 breast, 128%; in the assay on RXF 393 renal it was 117%; with SF-268 CNS, 109%; in the assay on SF-295 CNS, 115%; in the assay on SF-539 CNS, 117%. For the same molecule, the growth in the assay on UACC-257 melanoma is 119%; in the assay with M14 melanoma, 108%.

Turning to `S=C(Sc1ccc(Cl)cc1)Sc1ccc(Cl)cc1`, the growth is 21.8% in the assay on NCI-H23 lung; -52.5% (active) with NCI-H226 lung; 106% in the assay with NCI-H322M lung; 47.9% in the assay on HOP-62 NSCLC; 67.1% in the assay on NCI-H460 lung; -4.66% (active) in the assay on HOP-92 NSCLC. Further, the growth is -83% (active) with NCI-H522 lung; 45.5% in the assay on A549/ATCC NSCLC; -14.5% (active) in the assay with 786-0 renal; -54% (active) in the assay on COLO 205 colon; 17.2% with DU-145 prostate; -44% (active) in the assay on K-562 leukemia. In addition, the growth in the assay on MALME-3M melanoma is -52.8% (active); with MDA-MB-231 breast it was -29.5% (active); with RXF 393 renal it was -85.5% (active); in the assay with SF-268 CNS, -1.56% (active); in the assay on SF-295 CNS, 66%; with SF-539 CNS it was 37.6%. For the same molecule, the growth in the assay with UACC-257 melanoma was 88%; in the assay with M14 melanoma it was -45.1% (active).

Take `COc1nc2ccccc2s1`: the growth was 94.7% in the assay with NCI-H23 lung; 97.3% with NCI-H226 lung; 111% with NCI-H322M lung; 114% in the assay on HOP-62 NSCLC; 99.4% in the assay with NCI-H460 lung; 99.2% in the assay on HOP-92 NSCLC. Also, the growth in the assay on NCI-H522 lung is 96.3%; in the assay with A549/ATCC NSCLC, 96.8%; with 786-0 renal, 104%; in the assay with COLO 205 colon it was 93.1%; in the assay on DU-145 prostate it was 110%; in the assay on K-562 leukemia, 102%. Also, the growth with MALME-3M melanoma is 111%; in the assay on MDA-MB-231 breast, 115%; in the assay on RXF 393 renal, 118%; in the assay on SF-268 CNS it was 101%; in the assay on SF-295 CNS, 113%; with SF-539 CNS, 90.7%. Besides, the growth in the assay on UACC-257 melanoma is 84.8%; with M14 melanoma it was 93.5%.

Turning to `COC1OC(COC(C)=O)C(OC(C)=O)C(OC(C)=O)C1OC(C)=O` (stereo not given), the growth in the assay with NCI-H23 lung was 98%; in the assay on NCI-H226 lung it was 91.1%; with NCI-H322M lung, 101%; in the assay with HOP-62 NSCLC, 97.9%; in the assay on NCI-H460 lung, 115%; with HOP-92 NSCLC, 92.8%. Moreover, the growth with NCI-H522 lung was 71.9%; with A549/ATCC NSCLC it was 91.5%; in the assay on 786-0 renal, 98.8%; in the assay with COLO 205 colon, 98.7%; in the assay on DU-145 prostate, 111%; with K-562 leukemia, 102%. Further, the growth is 96.9% in the assay on MALME-3M melanoma; 90% in the assay with MDA-MB-231 breast; 114% in the assay on RXF 393 renal; 101% in the assay on SF-268 CNS; 90.1% in the assay with SF-295 CNS; 98.4% with SF-539 CNS. The growth is 85% with UACC-257 melanoma and 104% with M14 melanoma.

(Values after PubChem BioAssay (NCI).)
